Source: PubChem BioAssay (National Center for Advancing Translational Sciences (NCATS))
Shiga inhibitor: blocks Shiga toxin action in Vero cells. Vero cells, Shiga toxin protein synthesis inhibition reporter. inhibition, % at 38.7 µM. 290,000 compounds, 9.2% hits; in the data active = inhibition mostly above about 28%, no sharp cut-off; inactive = mostly below about 43%; also: 0% is about no effect
Marburg entry inh: Marburg virus entry inhibition; Marburg virus pseudotyped entry inhibition, cell reporter; Potency, µM (series often up to 37.8 µM), without a hit: top-dose activity change, negative = inhibition, hits mostly inhibitors; 300,000 compounds, 1.8% hits; AID 540276; calls by dose curve; tested in HEK293 cells; also: potency is read from the fitted curve at half-maximal effect; % is scaled to controls: 0 for no effect and ±100 for the full control effect
LASV entry inh: blocks Lassa virus binding to or entry into cells; Lassa virus pseudotype entry inhibition, cell reporter; Potency, µM (doses to about 37.9 µM), for the others: at the top dose activity change, negative = inhibition, usual class: inhibitors; 300,000 compounds, 1.2% hits; AID 540256; calls by dose curve; tested in HEK293 cells; also: potency is read from the fitted curve at half-maximal effect; % is scaled to controls: 0 for no effect and ±100 for the full control effect; nearly all actives have a fitted effect of over 50% in size
CHX counter: affects cycloheximide protein synthesis inhibition readout, counter-screen; 300,000 compounds, 12% hits; cell reporter, cycloheximide protein synthesis inhibition counterscreen; AID 2314; max response, %; in the data active = max response mostly above about 13%, no sharp cut-off; inactive = mostly below about 14%; also: read at 38.3 µM for the half of the compounds with a filed dose; 0% is about no effect
Active calls of the source: *; ? = inconclusive; · = not tested or not shown; [ ] = dose if it differs, or a comment. Only some compounds are listed: those with a hit (about 12% of all), similar ones and a draw of the others.

SMILES	Shiga inhibitor	Marburg entry inh	LASV entry inh	CHX counter
COc1cccc(/C=N/NC(=O)c2c(C)nc3ccc(Br)cn23)c1O	38.2	1.83µM*	5.17µM*	12.5
COc1ccc(C2=NS(=O)(=O)N(C)C(C(=O)Nc3ccc(F)cc3F)=C2)cc1	8.2	·	·	9.2
O=C(OCC(=O)c1c[nH]c2ccccc12)c1ccc([N+](=O)[O-])s1	18.8	1.8%	-9.6%[46.1 µM]	24.4*
Nc1c(C(=O)c2ccc(F)cc2)oc2ccccc12	43.6*	17.5%	3.1%	37.7*
COc1ccc(CNCC(O)(c2ccccc2)c2ccc(Cl)cc2)cc1 (stereo not given)	-2.2	?	-14.4%	10.1
COc1ccccc1/C=N/NC(=O)CNC(=O)c1ccccc1	27.0	·	·	1.0
COc1ccc(CNC(=O)c2sccc2C)cc1	21.7	36.6%[46.1 µM]	14.4%[46.1 µM]	14.7*
Cc1cccc(-n2c(SCC(=O)N(C)C3CCS(=O)(=O)C3)nc3ccccc3c2=O)c1C (stereo not given)	·	-12.7%	-0.9%	·
CC(C)(C)c1ccc(S(=O)(=O)N2CCN(Cc3noc(CCC(=O)N4CCCCC4)n3)CC2)cc1	·	·	4.9%[46.1 µM]	·
COc1ccccc1N1CCN(C(=O)CCSCc2ccccc2F)CC1	48.8*	1.8%	-3.3%	19.9
COc1ccc(Cn2c(=O)c3ccccc3n3c(-c4ccc(C)cc4)nnc23)cc1	·	?	-4.3%[46.1 µM]	·
Nc1ccc(C(=O)N2CCCC2)cc1	1.3	-16.5%	-1.1%	-1.4
COC(=O)CSc1nc(N)c2c3c(sc2n1)CCCC3	46.1	-1.3%	-5.0%	16.0*
C/C(=N\NC(=O)c1nc2ccccn2c1C)c1ccco1	61.9*	-8.5%[46.1 µM]	3.7%	27.2*
CN(C)CCN(C(=O)c1ccc(S(=O)(=O)N(C)C)cc1)c1nc2cc3c(cc2s1)OCCO3	41.4	·	·	22.3*
O=C(NCc1ccccc1Cl)c1ccc(CS(=O)Cc2ccc(Cl)cc2)o1 (stereo not given)	-6.9	·	·	-2.2
FC(F)(F)c1ccccc1CN1CCN(C2CCCCCC2)CC1	12.0	8.2µM*	?	-5.6
Cc1cc(N2C(=O)C(=O)/C(=C(/O)c3ccc(F)cc3)C2c2cccc(Br)c2)no1 (stereo not given)	-3.0	2.5%	5.5%	1.3
COc1ccccc1OCCCOc1c(C)cc(C)cc1Br	19.0	?	-18.6%	9.6
CCOC(=O)c1ccc(-n2c(-c3ccco3)nc3ccccc3c2=O)cc1	16.6	1.2%	10.4%	26.4
Cc1ccc(Oc2ccc(C(=O)NCc3ccncc3)cc2)cc1	-5.3	?	8.91µM*	-0.7
CC[C@@]1([C@@H]2O[C@@H]([C@H]3O[C@@](O)(CO)[C@H](C)C[C@@H]3C)C[C@@H]2C)CC[C@H]([C@]2(C)CC[C@]3(C[C@H](O)[C@@H](C)[C@@H]([C@@H](C)[C@@H](OC)C(C)C(=O)O)O3)O2)O1 (stereo not given in full)	23.3	·	·	6.2
CCCc1cc(=O)oc2cc(OCC(=O)NCCCn3ccnc3)c(Cl)cc12	13.0	·	·	-4.5
COc1ccc(OC)c(S(=O)(=O)N2CC=C(c3c(C)n(CC(=O)N4CCCC4)c4ccccc34)CC2)c1	·	4.2%[46.1 µM]	-5.2%[46.1 µM]	·
CSC1=NC2(CCN(C(=O)NC3CCCCC3)CC2)N=C1c1ccc(C)cc1	·	·	-3.9%[46.1 µM]	·
SMILES	Shiga inhibitor	Marburg entry inh	LASV entry inh	CHX counter
O=C(CSc1nc(-c2ccccc2Cl)ns1)Nc1ccc2c(c1)OCO2	22.7	?	5.8%	15.2*
O=Cc1cc(N=Nc2cccc(C(=O)O)c2)ccc1O	76.3*	?	-18.1%[46.1 µM]	38.7*
Cc1[nH]c2ccccc2c(=O)c1C(=O)/C=C/c1ccccc1	-25.4	·	·	-2.3
NC(=O)c1cc(S(=O)(=O)N2CCOCC2)cs1	8.9	·	·	-1.0
CNc1ccccc1C(=O)OCC(=O)c1ccccc1	32.6*	?	?	45.5*
CSc1ccc(CNc2ncc(-c3ccccc3)n2C)cc1	·	·	-1.2%[46.1 µM]	·
Cc1cccc(CSc2ncc(CO)n2C)c1	17.1	6.9%	7.8%	20.3*
O=C1c2ccccc2NC(c2cccc(O)c2)N1O (stereo not given)	25.6	·	·	16.2*
CCCCC1(Cc2ccc([N+](=O)[O-])cc2)C(=O)N(c2ccccc2)N(c2ccccc2)C1=O	21.3	7.94µM*	?	-2.2
COc1ccc(CNC(=O)c2ccc(-c3ccccc3)cc2)cc1OC	3.1	-26.6%	8.8%	0.6
COc1cccc(-c2nc(CCl)cs2)c1	56.9*	?	2.6%	36.8*
Cc1ccc(S(=O)(=O)/N=C2\C=C(Nc3ccc(O)cc3)C(=O)c3ccccc32)cc1	·	?	2.82µM*	·
O=C(N/N=C/c1cccc2cccnc12)c1ccccc1O	83.9*	·	·	32.1*
CN(C)CCNC(=O)/C(=C/c1ccc(-c2cccc([N+](=O)[O-])c2)o1)NC(=O)c1ccccc1	0.6	?	?	-2.5
Cc1nnc(SCC(=O)O)s1	2.3	3.0%[46.1 µM]	-2.2%	-2.4
c1ccc2nc(-c3ccncc3)ccc2c1	84.3*	-12.9%	?	33.8*
C=CCN(c1ccccc1OC)S(=O)(=O)c1cccc(C(=O)OCC(=O)c2c[nH]c3ccccc23)c1	1.4	?	9.2µM*	7.0
CCOC(=O)C1CCN(Cc2cc(=O)oc3cc(C)ccc23)CC1	28.8	·	·	7.6
CCOC(=O)c1sc(Nc2ccc(F)cc2)nc1C	79.6*	?	-5.8%[46.1 µM]	27.7*
CNc1ncc(C(=O)c2ccc(-c3ccccc3)cc2)s1	63.8*	·	·	44.5*
CNc1nc(C)c(C(=O)OCc2ccccc2)s1	93.3*	19.4%	-0.6%	29.0*
CN1C(N)=NC(=O)/C1=C/c1ccc(OC(F)(F)F)cc1	40.5*	·	·	32.5*
O=C1CN(C(=O)COc2ccccc2)C(c2ccc(F)cc2)c2cc(Br)ccc2N1 (stereo not given)	·	?	-20.4%[46.1 µM]	·
COc1ccc2nc(NC(=O)c3sc4nc(C)cc(C)c4c3N)sc2c1	76.3*	·	·	36.0*
CN(CC(=O)Nc1ccc(F)cc1)C(=O)COC(=O)CCN1C(=O)C2CC=CCC2C1=O (stereo not given)	-9.0	?	4.2%	-2.2
SMILES	Shiga inhibitor	Marburg entry inh	LASV entry inh	CHX counter
O=C(Nc1ccc2c(c1)OCO2)c1ccc2c(c1)OCO2	67.2*	?	?	39.6*
Cc1ccc(C)c(C(=O)c2c(N)c(-c3nc(-c4ccc5c(c4)OCO5)cs3)c3ccccn23)c1	·	0.8%[46.1 µM]	1.6%[46.1 µM]	·
COCCNc1c(-c2ccc(OC)cc2)nc2ccc(Cl)cn12	61.7*	?	?	29.1
CC(=O)Nc1cccc(OCC(=O)NC(C)c2ccc3ccccc3c2)c1 (stereo not given)	-8.4	-6.5%[46.1 µM]	?	-1.0
Nc1nccc(-c2c(-c3ccc(F)cc3)nn3cc(C(F)(F)F)ccc23)n1	·	·	18.6%	·
CS(=O)(=O)N(Cc1ccccc1)c1ccc(C(=O)Nc2ccc(C(N)=O)cc2)cc1	-7.7	·	·	0.9
O=C(CN1C(=O)c2ccccc2C1=O)Nc1nc(-c2cccc([N+](=O)[O-])c2)cs1	-10.0	2.0%	·	-2.6
Cc1nc2ccc(NC(=S)NC3CCCCC3)cc2nc1C	101.9*	-6.7%	13.3%	42.3*
O=C(Nc1cccc2ccccc12)c1ccc(F)cc1	52.1*	·	·	44.3*
Cc1cccc(-n2cnc3cc([N+](=O)[O-])ccc32)c1	14.2	0.8%	?	11.6*
O=C(NC1CCCCC1)C(=S)NCCc1ccccc1	5.3	?	6.3%[46.1 µM]	-2.6
Cc1ccc(-c2cc(-c3ccccc3[N+](=O)[O-])[nH]n2)c(O)c1	75.4*	18.8%	-7.2%	31.0*
O=C(NCCCNC(=O)c1c(F)cccc1F)c1c(F)cccc1F	-11.7	7.4%[46.1 µM]	0.0%[46.1 µM]	-3.2
CN(CC(=O)NCCc1ccc(S(N)(=O)=O)cc1)CC(=O)Nc1ccccc1C(F)(F)F	·	?	6.5%	·
Clc1ccc(C2=NN(c3ccccc3)C(c3ccco3)C2)cc1 (stereo not given)	75.2*	?	4.4%[46.1 µM]	44.1*
CNC(=S)N(CCCN(C)C)Cc1cc2cc3c(cc2[nH]c1=O)OCCO3	·	·	·	-1.4
